Screening results deposited in PubChem by several laboratories.
NR3A LBD binder: NR3A (human) ligand-binding domain modulation; NR3A LBD differential scanning fluorimetry, Tm shift; 0% = protein alone, 100% = glycine-bound protein; Tm shift relative to glycine control, % at 25 µM; hit rate 2.5% among 340,000;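 active means melting temperature shift of at least 10% of the positive control shift, at one fixed dose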
Rpn11 inh: blocks the human proteasome subunit Rpn11; inhibition, % at 20 µM; hit rate 0.59% among 360,000; O00487; human 26S proteasome, Ub4-pepOG fluorescence polarization; 20S core pre-blocked with epoxomicin; AID 588493;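 active means inhibition at 20 µM, scaled to each plate's controls, above about 33%, limit read from the data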
Target sequence (O00487 whole entry, looked up): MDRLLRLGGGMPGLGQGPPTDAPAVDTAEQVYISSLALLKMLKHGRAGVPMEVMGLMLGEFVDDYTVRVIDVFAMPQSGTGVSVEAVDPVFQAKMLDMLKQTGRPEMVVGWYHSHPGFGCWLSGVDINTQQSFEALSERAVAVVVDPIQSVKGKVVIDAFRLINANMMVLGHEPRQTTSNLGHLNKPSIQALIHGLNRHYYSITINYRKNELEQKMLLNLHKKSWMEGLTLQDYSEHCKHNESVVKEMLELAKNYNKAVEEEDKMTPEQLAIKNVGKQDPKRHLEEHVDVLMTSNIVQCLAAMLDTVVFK
ZTA DNA inh: counter-screen for EBNA-1 inhibitors: inhibitors of Epstein-Barr virus ZTA. AID 2234. ZTA-DNA binding, fluorescence polarization. hit rate 0.15% among 320,000. inhibition, % at 11 µM; in the data active means inhibition above about 33%
TPT1 inh: blocks Candida albicans tRNA 2'-phosphotransferase | AID 1962 | hit rate 0.81% among 300,000 | recombinant caTPT1, FP RNA substrate dephosphorylation | inhibition, % at 5 µM;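 active means inhibition above the mean of all tested compounds plus 3 SD, set per screening campaign, cut at about 24% in these data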;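 further: plate controls were DMSO alone for no effect and ferristatin control at 100 nM for full effect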
EBNA-1 inh: blocks EBNA-1 binding to DNA; EBNA-1 DNA binding, fluorescence polarization; inhibition, % at 14.8 µM; hit rate 0.34% among 300,000; AID 1950; in the data active means inhibition above about 28%
dFosB activator: activators of mouse delta FosB homodimer | P13346 | purified delta FosB, TAMRA-CDK5 oligo fluorescence polarization; percent of positive-control signal above neutral wells | activation, % at 25 µM | hit rate 0.99% among 340,000;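 active means mean activation above about 17%, with every replicate also reaching it, limit read from the data, passing the limit was not always enough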
* hit, by the source's call; / = no result shown. Shown are actives, neighbours in structure and some others; about 4.5% of the full set was active somewhere.

SMILES	NR3A LBD binder	Rpn11 inh	ZTA DNA inh	TPT1 inh	EBNA-1 inh	dFosB activator
COc1ccccc1N1CCN(C(=O)c2ccc(Cn3c(=O)[nH]c4ccsc4c3=O)cc2)CC1	-3	-2	6	-1	8	-8
CC(=O)c1ccc(N2CCC(c3cc(-c4ccc(Cl)cc4)n[nH]3)CC2)c([N+](=O)[O-])c1	14*	4	-6	1	-1	-2
Oc1cccc2c(NC(=S)Nc3ccc(SC(F)F)cc3)cccc12	25*	-5	-3	-3	-3	7
CC[C@]12c3[nH]c4cc(-c5ccco5)ccc4c3CCN1C(=O)[C@@H](CC(=O)NCc1ccc(OC)c(OC)c1)C[C@@H]2C(=O)N1CCN(C(=O)C2CC2)CC1	2	10	/	/	/	-19
O=c1c(Cc2ccccc2)c(O)ccn1C1CCCCCCC1	-2	-2	0	1	-1	-2
O=C(Nc1ccncc1)Nc1cccc(Cl)c1Cl	-2	-3	/	/	/	-17
O=C(CSc1nc2ccccc2[nH]1)Nc1nc(-c2ccc(Br)cc2)cs1	35*	6	3	0	18	10
Cc1ccc(-c2[nH]nc(N)c2N=Nc2ccccc2C)cc1	44*	3	-6	2	-8	3
O=C(NCC1CCCO1)c1sc2cc(Cl)ccc2c1Cl (stereo not given)	-1	3	7	-2	4	6
Cc1noc(C)c1C(=O)OCC(=O)NC1CC1	16*	3	-2	0	0	-3
CC1=NN(C(N)=S)C(=O)C1N=Nc1ccc(C)c(Br)c1 (stereo not given)	12*	7	-9	-2	4	-6
CCSc1ccc([C@@H]2[C@@H]3C(=O)N(CC)C(=O)[C@@H]3[C@]3(C(=O)OC)CCCCN23)cc1	1	10	3	0	-3	-6
CN(Cc1ccc(OCC(O)CN(C)Cc2ccccc2)cc1)Cc1nccn1C (stereo not given)	0	7	-10	-3	3	-6
CC1CCN(S(=O)(=O)c2ccc3nc(-c4ccccn4)cc(C(=O)NCCN(C)Cc4ccccc4)c3c2)CC1	0	8	/	/	/	-9
N#Cc1c2c(c(NCc3ccco3)n3c1nc1ccccc13)CCC2	-2	4	2	2	-9	1
CSc1ccc(/C=C/C(=O)c2ccc(O)cc2)cc1	11*	4	4	-3	20	-3
COc1ccc(NC(=O)CN2CCOCC2)cc1	-4	2	0	-5	-4	0
Cc1ccc(S(=O)(=O)N2C(=O)C(c3ccccc3)SC2=Nc2ccccc2)cc1 (stereo not given)	-29	4	-4	1	5	43*
O=C(CC1S/C(=N\S(=O)(=O)c2ccccc2)N(c2ccccc2)C1=O)Nc1ccc(F)cc1 (stereo not given)	10*	-2	-10	-2	1	1
O=c1[nH]c(N/N=C/c2ccccc2)nc2ccccc12	-1	-7	-12	-2	4	-13
N/C(=N\OC(=O)c1ccc2ccccc2c1)c1cccc([N+](=O)[O-])c1	35*	1	3	-2	11	2
CCCC(NC(=O)Cc1c(C)c2cc3c(C)c(C)oc3c(C)c2oc1=O)C(=O)N[C@@H](Cc1ccccc1)C(=O)O (stereo not given in full)	0	76*	-2	1	-15	-1
Cc1cccc(C(=O)Nc2ccc(NC(=O)c3cccc(C)c3)cc2)c1	/	-2	/	/	/	/
C/C(=N\Nc1nc(N)cc(Cl)n1)c1ccc(Cl)c(Cl)c1	18*	6	-6	1	-14	9
Cc1nccc(-c2cccc(NC(=O)Nc3ccc(Cl)cc3)c2)n1	25*	1	15	-3	-3	-1
SMILES	NR3A LBD binder	Rpn11 inh	ZTA DNA inh	TPT1 inh	EBNA-1 inh	dFosB activator
COCCCNc1nc2cc(OC)c(OC)cc2c2nc(-c3ccccc3)nn12	-1	-1	3	3	-3	-18
COc1ccc(-c2csc(NC(=O)c3ccccc3F)n2)cc1	-19	2	-2	-4	4	-9
O=C(Nc1ccc(S(=O)(=O)Nc2cnc3ccccc3n2)cc1)c1ccc(F)cc1	0	-9	-5	4	-1	-3
Cc1ccc2oc(=O)c3cnn(CC(=O)NCCC(C)C)c3c2c1	13*	14	-8	-3	3	-16
O=C(COC(=O)c1cc(S(=O)(=O)Nc2ccccc2Cl)ccc1O)Nc1ccc(F)c(F)c1F	4	2	/	/	/	25*
CCOC(=O)C(NC(=O)CCC(=O)Nc1ccc(S(N)(=O)=O)cc1)C(O)c1ccccc1 (stereo not given)	13*	/	/	/	/	/
